Results reported in PubChem BioAssay (NCATS).
Values joined by “and” are separate entries in the source; they are usually repeats but may differ in a detail not shown here. Equal entries are not always repeated. Inconclusive results are not listed. Active and inactive are the calls of the source. Calls follow the shape of the dose curve; as a rule, active = well fitted inhibition curve with a large enough effect; inconclusive = small, poorly fitted or top-dose-only effect; inactive = flat fitted curve, though single readings scatter.

Key:
ICS = assay: qHTS profiling for inhibitors of Plasmodium falciparum proliferation (AID 504749); settings: P. falciparum in erythrocytes, SYBR Green DNA, 72 h; series mostly up to 28.7 µM
Summary of the method: (§1)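 Three-day growth assay of blood-stage parasites in erythrocytes (0.3% parasitemia, 2.5% hematocrit) at 37 C, 5% CO2, quantified by SYBR Green DNA staining after overnight detergent lysis.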

JCK = assay: as above; settings: P. falciparum in erythrocytes, SYBR Green DNA, 72 h; series mostly up to 28.7 µM
Summary of the method: as §1

N140 = assay: as above; settings: P. falciparum in erythrocytes, SYBR Green DNA, 72 h; series mostly up to 28.7 µM
Summary of the method: as §1

P93_24 = assay: as above; settings: P. falciparum in erythrocytes, SYBR Green DNA, 72 h; series mostly up to 28.7 µM
Summary of the method: as §1

P94_40 = assay: as above; settings: P. falciparum in erythrocytes, SYBR Green DNA, 72 h; series mostly up to 28.7 µM
Summary of the method: as §1

PAD = assay: as above; settings: P. falciparum in erythrocytes, SYBR Green DNA, 72 h; series mostly up to 28.7 µM
Summary of the method: as §1

PC15 = assay: as above; settings: P. falciparum in erythrocytes, SYBR Green DNA, 72 h; series mostly up to 28.7 µM
Summary of the method: as §1

PC26 = assay: as above; settings: P. falciparum in erythrocytes, SYBR Green DNA, 72 h; series mostly up to 28.7 µM
Summary of the method: as §1

PC49 = assay: as above; settings: P. falciparum in erythrocytes, SYBR Green DNA, 72 h; series mostly up to 28.7 µM
Summary of the method: as §1

SC27B = assay: as above; settings: P. falciparum in erythrocytes, SYBR Green DNA, 72 h; series mostly up to 28.7 µM
Summary of the method: as §1

TAB109 = assay: as above; settings: P. falciparum in erythrocytes, SYBR Green DNA, 72 h; series mostly up to 28.7 µM
Summary of the method: as §1

TAB113 = assay: as above; settings: P. falciparum in erythrocytes, SYBR Green DNA, 72 h; series mostly up to 28.7 µM
Summary of the method: as §1

TAB165 = assay: as above; settings: P. falciparum in erythrocytes, SYBR Green DNA, 72 h; series mostly up to 28.7 µM
Summary of the method: as §1

CRL-7250 = normal cell line; assay: Cytotoxic Profiling of Annotated Libraries Using Quantitative High-Throughput Screening (AID 1296008); settings: Five cell lines viability, CellTiter-Glo ATP luminescence, 48-72 h; max response: hits give low values; as to max response: % is scaled to controls: 0 for no effect and ±100 for the full control effect
Summary of the method: (§2)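 Cytotoxicity was measured as CellTiter-Glo ATP luminescence, read after 10 min at room temperature. Compound treatment of the cells lasted 48 or 72 hr at 37 degrees Celsius in a qHTS format.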

HaCat = assay: as above; settings: Five cell lines viability, CellTiter-Glo ATP luminescence, 48-72 h; max response: hits give low values
Summary of the method: as §2

KB-3-1 = assay: as above; settings: Five cell lines viability, CellTiter-Glo ATP luminescence, 48-72 h; max response: hits give low values
Summary of the method: as §2

HB3 = assay: qHTS profiling for inhibitors of Plasmodium falciparum proliferation (AID 504749); settings: P. falciparum in erythrocytes, SYBR Green DNA, 72 h; series mostly up to 28.7 µM
Summary of the method: as §1

W2 = assay: as above; settings: P. falciparum in erythrocytes, SYBR Green DNA, 72 h; series mostly up to 28.7 µM
Summary of the method: as §1

NIH3T3 = assay: Cytotoxic Profiling of Annotated Libraries Using Quantitative High-Throughput Screening (AID 1296008); settings: Five cell lines viability, CellTiter-Glo ATP luminescence, 48-72 h; max response: hits give low values; as to max response: % is scaled to controls: 0 for no effect and ±100 for the full control effect
Summary of the method: as §2
Also: nearly all actives have a fitted effect of over 60% in size.
Potency is read from the fitted curve at half-maximal effect.

Oc1ccc(Cl)c2cccnc12
active: Potency (ICS) 11.2 µM
inactive: Potency (JCK) | Potency (N140) | Potency (P93_24) | Potency (P94_40) | Potency (PAD) | Potency (PC15) | Potency (PC26) | Potency (PC49) | Potency (SC27B) | Potency (TAB109) | Potency (TAB113) | Potency (TAB165) | outcome (CRL-7250) | outcome (HaCat) | max response (KB-3-1) -11.9%

CN(C)CCCOc1nn(Cc2ccccc2)c2ccccc12
inactive: Potency (HB3) | Potency (ICS) | Potency (N140) | Potency (P94_40) | Potency (PAD) | Potency (PC15) | Potency (PC49) | Potency (SC27B) | Potency (TAB109) | Potency (TAB113) | max response (CRL-7250) 1.45% | max response (HaCat) 3.55% | max response (KB-3-1) -14.4% and -24.2%
active: Potency (W2) 2.28 µM

COc1ccc(CN2CCN(C(c3ccc(F)cc3)c3ccc(F)cc3)CC2)c(OC)c1OC
inactive: outcome (CRL-7250) | max response (HaCat) -19.9% | outcome (HaCat) | max response (KB-3-1) 6.7% | max response (NIH3T3) 1.96% and 2.43%
active: Potency (HB3) 11.2 µM | Potency (ICS) 2.24 µM | Potency (N140) 8.91 µM | Potency (P93_24) 7.94 µM | Potency (P94_40) 7.08 µM | Potency (PAD) 8.91 µM | Potency (PC26) 12 µM | Potency (SC27B) 10 µM | Potency (TAB109) 11.2 µM | Potency (TAB113) 8.91 µM | Potency (TAB165) 7.08 µM | Potency (W2) 3.38 µM

CCCOC(C(=O)OC1CCN(C)CC1)(c1ccccc1)c1ccccc1
active: Potency (ICS) 7.94 µM | Potency (W2) 6.01 µM
inactive: Potency (PAD) | Potency (PC49) | max response (CRL-7250) -3.11% | max response (HaCat) -26.2% | max response (NIH3T3) 4.34%

O=C(CCCN1CCC(O)(c2ccc(Br)cc2)CC1)c1ccc(F)cc1
active: Potency (ICS) 3.55 µM | Potency (PC49) 0.398 µM | Potency (TAB109) 3.16 µM | Potency (W2) 1.44 µM
inactive: Potency (SC27B) | max response (CRL-7250) 2.7% | max response (HaCat) -2.82% | max response (KB-3-1) 3.87%

CC(=O)[C@H]1CC[C@H]2[C@@H]3C[C@H](C)C4=CC(=O)CC[C@]4(C)[C@H]3[C@@H](O)C[C@]12C
inactive: outcome (CRL-7250) | max response (HaCat) -3.2% | max response (KB-3-1) 30.5% | outcome (NIH3T3)

COc1cc2c(cc1OC)[C@@H]1CC(=O)[C@@H](CC(C)C)CN1CC2
inactive: max response (CRL-7250) -4.44% | max response (HaCat) -0.956% | max response (KB-3-1) 20.8% | outcome (NIH3T3)

CC(=O)Oc1ccc(C(c2ccc(OC(C)=O)cc2)c2ccccn2)cc1
active: Potency (PC49) 7.08 µM
inactive: Potency (HB3) | Potency (ICS) | Potency (N140) | Potency (P93_24) | Potency (P94_40) | Potency (PAD) | Potency (PC15) | Potency (PC26) | Potency (SC27B) | Potency (TAB109) | Potency (TAB113) | Potency (TAB165) | Potency (W2) | max response (CRL-7250) -7.93% | max response (HaCat) -0.175% | max response (KB-3-1) -5.6% | max response (NIH3T3) -2.66%

COC1=CC(=O)C[C@@H](C)[C@]12Oc1c(Cl)c(OC)cc(OC)c1C2=O
active: Potency (HaCat) 23.7 µM
inactive: Potency (HB3) | Potency (ICS) | Potency (JCK) | Potency (N140) | Potency (P93_24) | Potency (P94_40) | Potency (PAD) | Potency (PC15) | Potency (PC26) | Potency (PC49) | Potency (SC27B) | Potency (TAB109) | Potency (TAB113) | Potency (TAB165) | Potency (W2) | outcome (CRL-7250) | max response (KB-3-1) -57.5%

C[C@H]1C[C@H]2[C@@H]3CCC4=CC(=O)C=C[C@]4(C)[C@@]3(Cl)[C@@H](O)C[C@]2(C)[C@@]1(O)C(=O)CO
inactive: Potency (HB3) | Potency (JCK) | Potency (N140) | Potency (P93_24) | Potency (P94_40) | Potency (PAD) | Potency (PC15) | Potency (PC26) | Potency (PC49) | Potency (SC27B) | Potency (TAB109) | Potency (TAB113) | Potency (TAB165) | Potency (W2) | outcome (CRL-7250) | max response (HaCat) -6.93% | max response (KB-3-1) 6.92% | max response (NIH3T3) -12.3%

OC(CCN1CCCCC1)(c1ccccc1)c1ccccc1
active: Potency (ICS) 12.6 µM | Potency (P94_40) 10 µM | Potency (TAB113) 8.91 µM | Potency (TAB165) 14.1 µM | Potency (W2) 4.26 µM
inactive: Potency (HB3) | outcome (CRL-7250) | outcome (HaCat) | max response (KB-3-1) 16.8% | max response (NIH3T3) 2.78%

O=C1[C@H]2CCCC[C@H]2C(=O)N1CCCCN1CCN(c2nsc3ccccc23)CC1
inactive: Potency (JCK) | Potency (N140) | Potency (P94_40) | Potency (PAD) | Potency (PC49) | Potency (SC27B) | Potency (TAB109) | Potency (TAB113) | outcome (CRL-7250) | max response (HaCat) -5.6% | max response (KB-3-1) 2.4% | max response (NIH3T3) 2.44%
active: Potency (W2) 15.1 µM

CC(=O)N/N=C/c1ccc([N+](=O)[O-])o1
inactive: Potency (PC26) | Potency (PC49) | max response (CRL-7250) -0.507% | outcome (HaCat) | max response (KB-3-1) -2.33%
active: Potency (ICS) 5.62 µM | Potency (N140) 12.6 µM | Potency (TAB109) 6.31 µM | Potency (TAB165) 12.6 µM

C/C=C(/C(=C/C)c1ccc(O)cc1)c1ccc(O)cc1
inactive: max response (CRL-7250) 1.03% | max response (HaCat) -0.716% | max response (KB-3-1) -11.5%

CC1(C)O[C@@H]2C[C@H]3[C@@H]4CCC5=CC(=O)CC[C@]5(C)[C@@]4(F)[C@@H](O)C[C@]3(C)[C@]2(C(=O)CCl)O1
inactive: max response (CRL-7250) 2.38% | outcome (HaCat) | max response (KB-3-1) 33.4% | max response (NIH3T3) -10.1%

CC(=O)c1ccc2c(c1)N(CCCN1CCC(CCO)CC1)c1ccccc1S2
active: Potency (W2) 1.02 µM
inactive: Potency (HB3) | Potency (JCK) | Potency (N140) | Potency (P94_40) | Potency (PAD) | Potency (PC15) | Potency (PC49) | Potency (SC27B) | Potency (TAB109) | Potency (TAB113) | Potency (TAB165) | max response (CRL-7250) -7.11% | outcome (HaCat) | max response (KB-3-1) -5.25%
